HP1b chromo inh: blocks HP1-beta chromodomain binding to methylated histone tails | Potency, µM (highest dose often 114 µM), without a hit: at the top dose activity change, negative = inhibition, hits mostly inhibitors | AlphaScreen HP1-beta / biotin-H3K9me3 peptide binding | P83916 | 390,000 tested, 0.56% active | AID 540317; further: nearly all actives have a fitted effect of over 70% in size
Target sequence (P83916 whole entry, looked up): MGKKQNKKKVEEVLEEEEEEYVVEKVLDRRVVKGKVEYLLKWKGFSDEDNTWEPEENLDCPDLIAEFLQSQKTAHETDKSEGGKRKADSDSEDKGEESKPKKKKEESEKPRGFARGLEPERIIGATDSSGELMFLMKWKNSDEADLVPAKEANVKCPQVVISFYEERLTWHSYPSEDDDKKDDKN
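AlphaScreen: HP1-beta (50 nM) preformed 30 min with biotin-H3(1-18)K9me3 peptide (50 nM) in PBS pH 7.4, 0.01% Tween-20. Compound added for 30 min at RT, then streptavidin donor/nickel chelate acceptor beads (10 ug/mL) for 30 min.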
JMJD2A Tudor: blocks the human JMJD2A Tudor domain; O75164; AlphaScreen JMJD2A-Tudor / H3K4me3 peptide binding; Potency, µM (titrated, usually from 114 µM), for inactives: at the top dose activity change, negative = inhibition, hits mostly inhibitors; 390,000 tested, 4.4% active; further: on the % scale 0 is the no-effect control and ±100 the full control effect; nearly all actives have a fitted effect of over 50% in size
L3MBTL1 block: L3MBTL1 (human) inhibition; 230,000 tested, 0.66% active; Q9Y468; Potency, µM (highest dose often 57.1 µM), for inactives: top-dose activity, negative = inhibition, actives largely listed as inhibitors; AlphaScreen L3MBTL1–H3K9me1 peptide binding; further: on the % scale 0 is the no-effect control and ±100 the full control effect; nearly all actives have a fitted effect of over 60% in size
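Read-out is AlphaScreen signal from streptavidin donor and nickel chelate acceptor beads (10 ug/mL final each) bridging L3MBTL1 (50 nM) and biotinylated K9-monomethylated H3(1-15) peptide (75 nM), after 30 min compound exposure at room temperature.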
BAZ2B inh: blocks human BAZ2B; Q9UIF8; Potency, µM (highest dose often 114 µM), for inactives: top-dose activity change, negative = inhibition, usual class: inhibitors; AID 504333; AlphaScreen BAZ2B-H3K14Ac peptide displacement; 360,000 tested, 4.4% active; further: on the % scale 0 is the no-effect control and ±100 the full control effect; nearly all actives have a fitted effect of over 60% in size
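Protein-peptide AlphaScreen: BAZ2B 50 nM, b-H3K14Ac 50 nM, 1x PBS pH 7.4 + 0.01% Tween-20. Preincubation 30 min RT; cpd 30 min RT (top 110 uM); beads 20 min RT, light-protected.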
G9a inh: G9a (human) methyltransferase inhibition; Potency, µM (highest dose often 102 µM), for inactives: at the top dose activity, negative = inhibition, hits mostly inhibitors; G9a H3K9 monomethylation, AlphaScreen, 2 h; AID 504332; 350,000 tested, 8.8% active; Q96KQ7; further: on the % scale 0 is the no-effect control and ±100 the full control effect; nearly all actives have a fitted effect of over 75% in size
Target sequence (Q96KQ7 913-1193 limits assumed): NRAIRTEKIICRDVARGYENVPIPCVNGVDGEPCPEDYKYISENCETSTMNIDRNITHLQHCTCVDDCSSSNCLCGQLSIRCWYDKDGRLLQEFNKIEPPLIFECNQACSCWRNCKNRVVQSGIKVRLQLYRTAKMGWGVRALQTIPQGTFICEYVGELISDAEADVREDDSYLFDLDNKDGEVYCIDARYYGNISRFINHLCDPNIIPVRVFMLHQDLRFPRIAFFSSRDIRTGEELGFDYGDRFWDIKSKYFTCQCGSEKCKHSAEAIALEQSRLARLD
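Quantitative HTS format: methyltransferase activity on a biotin-tagged H3K9 peptide is measured by AlphaScreen, using a rabbit anti-monomethyl-H3K9 antibody with streptavidin donor and anti-IgG acceptor beads. Final levels are 20 nM enzyme, 500 nM peptide, 20 uM SAM; 2 h RT.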
GLS inhibitor: blocks human kidney-isoform glutaminase activity; GLS enzymatic activity, qHTS titration; Potency, µM (doses to about 45.5 µM), for the others: at the highest dose activity change, negative = inhibition, hits mostly inhibitors; 410,000 tested, 0.21% active; O94925; further: on the % scale 0 is the no-effect control and ±100 the full control effect
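Coupled fluorescence readout: glutamate oxidase/HRP/Amplex Red detect glutamate formed by hKGA from L-glutamine (1 mM solution added). Buffer 45 mM KH2PO4 pH 8.2, 0.02% Tween-20; reads at t0 and 30 min RT.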
Numbers without * were called inactive; ? = inconclusive; · = not tested or not shown; ! = not confirmed by another sample; [ ] = dose if it differs, or a comment. Sampled rows, rich in hits. Any-hit rate of the full collection: about 10%. The call rests on the fitted dose curve; in most records, active means well fitted curve in the direction sought with a large enough effect; inconclusive means small, poorly fitted or top-dose-only effect, or another doubt; inactive means no such curve, though single readings can be large; an effect the other way counts as inactive or inconclusive. Potency means the concentration at half of the fitted maximal effect.

SMILES	HP1b chromo inh	JMJD2A Tudor	L3MBTL1 block	BAZ2B inh	G9a inh	GLS inhibitor
O=c1c2sc3ccccc3c2n(Cc2cccc(C(F)(F)F)c2)c(=O)n1Cc1ccco1	12%	-23%	·	-14%	-2%[59 µM]	-2%
O=C(O)c1ccc(-n2cc(-c3cc4ccccc4oc3=O)[nH]c2=S)cc1	-15%	1.3µM*	·	3%	73%	85%
CCc1nn(CC(=O)N(CC)Cc2ccccc2)c(=O)c2cc3occc3n12	10%	-19%	·	-13%	-5%[59 µM]	-7%
Cc1cc(C)c2nc(NNC(=O)c3cc(=O)c4ccccc4o3)sc2c1	?	56µM*	-2%	32µM*	8.9µM*	12%
Cc1ccc(N2C(=O)C(CN3CCCCC3)C2c2ccccc2)cc1 (stereo not given)	89µM*	-21%	0%	-7%	8%[59 µM]	6%
CCn1c(C(=O)N2CCC(C(=O)N3CCN(c4cccc(C)c4C)CC3)CC2)cc2sccc21	-12%	?	·	22µM*	?	1%
CCn1cnc2cc(NCc3ccc(Cl)cc3)ccc21	-22%	?	·	?	50µM*	?
CCC1CC=CC2C1C(=O)N(Cc1ccccc1)C2c1ccc(C(F)(F)F)cc1 (stereo not given)	42%	5%	·	·	·	·
CCn1c(=O)n(CC)c2cc(N3CCCC3)c(NC(=O)c3cc(Cl)ccc3OC)cc21	?	50µM*	·	25µM*	40µM*	11%
NC(=O)[C@@H]1CCNc2c(I)cc([N+](=O)[O-])cc2C(=O)N[C@@H](CO)C(=O)N[C@@H](Cc2ccc(O)cc2)C(=O)N1	·	·	-4%	79µM*	10µM*	·
CCO/C=C1/C(=O)N(C)C(=O)c2cc(OC)ccc21	28%	-11%	·	-1%	3.5µM*	15%
COc1cc(F)c(S(=O)(=O)N2CCN(S(=O)(=O)c3cccc(N)c3)CC2)c(F)c1	·	-1%	·	·	·	·
Cc1c(OCC(=O)NCc2ccccn2)ccc2c3c(c(=O)oc12)CCCC3	14%[57 µM]	50µM*	·	-13%	?	-10%
Cc1ccccc1NC(=O)c1ccc2c(O)c(S(=O)(=O)c3ccccc3)c(=O)[nH]c2c1	42%	1%	·	?	50µM*!	15%
CCOc1ccccc1NC(=O)CSc1nc2ccccc2c2nc(CCn3cncc3C)nn12	21%	-26%	·	56µM*	?	-22%
c1cn(-c2cc(-c3ccc4c(c3)OCO4)ncn2)cn1	·	·	·	·	-24%[0.501 µM]	·
COc1ccccc1OCCCCCCN1CCOCC1	?	20µM*	4%	50µM*	13µM*	10%
O=S(=O)(c1ccc(Br)s1)N1CCN(c2cccc(C(F)(F)F)c2)CC1	44%	17%	·	37%	53%[59 µM]	-8%
COc1cc(-c2noc(-c3ccc(NCC4CCCO4)c([N+](=O)[O-])c3)n2)cc(OC)c1OC (stereo not given)	35%	-20%	·	-12%	6%[59 µM]	-11%
CC(=O)N1CCN(c2ccc(S(=O)(=O)N3CCOCC3)cc2[N+](=O)[O-])CC1	18%[57 µM]	-14%	3%	·	·	1%
CCOCCc1nn2c(=O)cc(COC(=O)c3ccc4c(c3)OCO4)nc2s1	98%	-22%	·	3%	11%[59 µM]	1%
COc1ccc(NC(=O)c2ccccc2NS(=O)(=O)c2ccc(C)cc2)c([N+](=O)[O-])c1	-30%	?	-9%	?	3.2µM*	-4%
Cc1cc(C)n2nc(SCCCC(=O)c3ccc(F)cc3)nc2n1	12%	-24%	1%	-10%	50µM*	-9%
CCCC(c1nnnn1CC1CCCO1)N1CCN(c2ccccc2)CC1 (stereo not given)	42%	-1%	0%	?	56µM*	0%
CN=C1C([N+](=O)[O-])=CC=C2C1=NC1(CCCCC1)N2O	-25%	-25%	-17%	?	?	-1%
SMILES	HP1b chromo inh	JMJD2A Tudor	L3MBTL1 block	BAZ2B inh	G9a inh	GLS inhibitor
COc1ccc(-n2c(SCC(=O)N3CCCCC3C)nnc2-c2cccnc2)cc1 (stereo not given)	58%	4%	0%	16%	40µM*	-4%
Oc1ccccc1C=NN=Cc1c(O)ccc2ccccc12	47%	-5%	·	·	·	6%
CCOc1ccccc1N=Nc1c(C)[nH]n(-c2ccccc2)c1=O	?	45µM*	3%	?	·	14%
COc1ccccc1Nc1ccc(NC(=O)c2cccc([N+](=O)[O-])c2C)cc1	?	13µM*	·	10µM*	9%[2.33 µM]	8%
O=C(CC1OC(=O)c2ccccc21)Nc1ccccc1N1CCOCC1 (stereo not given)	11%	-13%	4%	12%	-21%	2%
COc1ccccc1CNC(=O)C1CCN(S(=O)(=O)c2ccc3[nH]c(=O)ccc3c2)CC1	27%[57 µM]	-4%	·	0%	-2%[59 µM]	-4%
Cc1sc(-c2cc3c([nH]c2=O)CC(c2ccccc2)CC3=O)nc1-c1ccc(Cl)cc1 (stereo not given)	21%	-2%	·	3%	1%[59 µM]	0%
COc1cccc(NC(=S)N(CCCN2CCCC2)Cc2ccco2)c1	31%	-8%	?	-3%	16%	2%
Cc1ccnc(Sc2ncccc2[N+](=O)[O-])n1	46%	5%	·	6%	13%[12.7 µM]	10%
Cc1ccc2c(c1)C1C=CCC1C(C(=O)O)N2 (stereo not given)	·	·	3.2µM*	6.3µM*	4µM*	·
CC(=O)Nc1cccc(-c2nc3ccccc3s2)c1	52%	-15%	7%	-12%	·	-1%
O=C(Cn1nnc(-c2ccccc2)n1)N/N=C/c1cccc([N+](=O)[O-])c1	28%	-15%	-5%	-4%	4%	-1%
O=C(CN1CCN(Cc2ccccc2)CC1)NCc1ccc(Cl)cc1	12%	-12%	1%	-15%	29%	5%
c1cncc(-c2nc3ccccc3[nH]2)c1	9%	-9%	4%	3%	3%[59 µM]	7%
COc1cccc(Sc2ccccc2CN(C)C)c1	?	-29%	5%	5%	-8%	8%
O=C1C(C2=NC(C(=O)O)C3C(=O)N(c4ccccc4)C(=O)C23)=C(O)c2ccccc21 (stereo not given)	2%	16µM*	1%	-22%	?	-1%
Cc1cccc(NC(=O)CSc2c(C)cnc3c2c(=O)n(C)c(=O)n3C)c1C	43%	-9%	·	1%	10%[59 µM]	3%
